SKKanGAS inh: inhibitors of SKKanGAS S. pyogenes growth in kanamycin (SK-promoter or general growth effect). inhibition, % at 7.5 µM. actives 1.3% (n = 300,000). BacTiter-Glo, 6 h;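 active = mean replicate score, as percent of positive control median, at least 50; inconclusive = mean below 50 but one replicate at or above 50; inactive = mean and every replicate below 50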;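 note: strain carries kanamycin resistance gene driven by streptokinase promoter and grows in 40 µg/ml kanamycin; loss of luminescence reflects streptokinase promoter inhibition or plain growth inhibition; 0% = median of DMSO wells and 100% = positive control at its reference dose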
CSC inhib: blocks cancer stem cells; AID 2717; inhibition, % at 7.5 µM; cancer stem cell-like cells viability, luminescence; actives 1.1% (n = 300,000); in the data active = inhibition above about 75%; inconclusive = no clear call, values can overlap the other calls; tested in HMLE shEcad cells
Beta apoptosis: beta cell apoptosis inhibition | INS-1E cytokine-induced death, ATP luminescence, 48 h; percent of positive-control rescue, neutral wells zero | protection from apoptosis, % (no concentration beside the values) | actives 0.8% (n = 300,000) | AID 435005;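 active = Every replicate reaches about 75%, or at least half do and their mean reaches it too, limit read from the data; inconclusive = At least half of replicates reach the limit but their mean does not; inactive = Under half of replicates reach the limit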;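 note: 0% = cytokine-treated negative control wells and 100% = positive control rescue; higher means more ATP so stronger rescue from cytokine killing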
Calb FLC: C. albicans growth modulation with fluconazole; C. albicans CaCi-2 (fluconazole-resistant clinical isolate) + fluconazole, Alamar Blue growth, 48 h; growth inhibition, % (concentration not given with the values); actives 0.57% (n = 300,000);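 active = growth inhibition above about 58% in most replicates, limit read from the data, passing the limit was not always enough; inconclusive = exactly half the replicates above a set limit; inactive = most replicates below a set limit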;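 note: all wells also contain fluconazole at 8 µg/ml as a sub-toxic cotreatment; 0% = median of DMSO wells and 100% = median of geldanamycin control wells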
Mdm2 MdmX PPI: inhibitors of human Mdm2/MdmX interaction. actives 3% (n = 330,000). inhibition, % at 8 µM. SaOS-2 split-luciferase Mdm2/MdmX complementation, luminescence. O15151+Q00987;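 active = inhibition of at least 50% at 8 µM in the primary screen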
Target sequence (O15151 whole entry, looked up): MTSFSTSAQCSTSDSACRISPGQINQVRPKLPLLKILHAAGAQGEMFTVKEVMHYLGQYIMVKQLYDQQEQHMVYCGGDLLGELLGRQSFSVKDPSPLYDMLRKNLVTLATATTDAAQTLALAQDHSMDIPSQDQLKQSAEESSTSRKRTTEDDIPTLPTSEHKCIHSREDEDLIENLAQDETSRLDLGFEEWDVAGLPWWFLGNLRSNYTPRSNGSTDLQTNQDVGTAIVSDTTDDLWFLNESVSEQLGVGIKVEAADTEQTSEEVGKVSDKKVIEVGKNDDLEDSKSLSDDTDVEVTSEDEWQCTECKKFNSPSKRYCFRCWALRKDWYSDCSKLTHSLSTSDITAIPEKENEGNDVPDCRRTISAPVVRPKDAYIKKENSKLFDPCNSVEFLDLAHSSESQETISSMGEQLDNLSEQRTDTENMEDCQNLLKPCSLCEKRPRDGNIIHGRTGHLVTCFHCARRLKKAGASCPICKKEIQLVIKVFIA
Target sequence (Q00987 whole entry, looked up): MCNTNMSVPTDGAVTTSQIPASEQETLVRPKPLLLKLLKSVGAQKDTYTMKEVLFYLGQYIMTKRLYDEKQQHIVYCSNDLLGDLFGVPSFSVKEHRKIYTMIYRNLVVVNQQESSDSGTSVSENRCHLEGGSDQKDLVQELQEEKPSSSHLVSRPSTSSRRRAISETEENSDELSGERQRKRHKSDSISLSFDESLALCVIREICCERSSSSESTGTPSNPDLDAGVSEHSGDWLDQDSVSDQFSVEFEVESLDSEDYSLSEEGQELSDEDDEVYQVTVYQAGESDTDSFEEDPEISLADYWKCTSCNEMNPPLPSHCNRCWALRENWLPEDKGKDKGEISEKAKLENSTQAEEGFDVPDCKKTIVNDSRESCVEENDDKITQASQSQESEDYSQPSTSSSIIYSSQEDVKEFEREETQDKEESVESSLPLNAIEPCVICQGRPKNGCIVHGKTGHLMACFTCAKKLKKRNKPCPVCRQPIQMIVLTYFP
MPTP inh: permeability transition pore inhibition. actives 1.4% (n = 360,000). inhibition, % at 10 µM. isolated mouse mitochondria, Ca2+ swelling absorbance, 30 min. AID 602449;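 active = inhibition of 50% or more, scaled per plate between neutral and stimulator controls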;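 note: 0% = DMSO wells given calcium and 100% = 1 mM EGTA wells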
Active calls of the source: *; ! = not confirmed by another sample. Most compounds without a hit are left out; they make up all but 5.4% or so of the library.

What do the screens show for `CCCc1nnc(SCC(=O)Nc2ccccc2F)o1`?
SKKanGAS inh: 0; CSC inhib: -5; Beta apoptosis: -5; Calb FLC: 1; Mdm2 MdmX PPI: -15; MPTP inh: 2

What do the screens show for `Cc1ccc(Cl)cc1N1CCN(C(CC(C)C)c2nnnn2CC2CCCO2)CC1` (configuration not stated)?
SKKanGAS inh: -3; CSC inhib: 101*; Beta apoptosis: 5; Calb FLC: -10; Mdm2 MdmX PPI: 24; MPTP inh: 4

How did Cn1c(=O)c2cc(S(=O)(=O)Nc3cc(C(=O)O)cc(C(=O)O)c3)ccc2n(C)c1=O do in these assays?
SKKanGAS inh: -3; CSC inhib: -2; Beta apoptosis: -2; Calb FLC: 27; Mdm2 MdmX PPI: 5; MPTP inh: 2

How did COc1ccc(-c2n[nH]c(C)c2-c2cnn(-c3ccccc3)c2)c(O)c1 do in these assays?
SKKanGAS inh: -2; CSC inhib: 21; Beta apoptosis: -1; Calb FLC: 95*; Mdm2 MdmX PPI: 31; MPTP inh: 5

How did C/C(=N\Nc1ccc(C(=O)O)cc1)c1ccc2c(c1)Nc1ccccc1S2 do in these assays?
SKKanGAS inh: 81*; CSC inhib: 20; Beta apoptosis: -25; Calb FLC: inconclusive; Mdm2 MdmX PPI: 20; MPTP inh: 3

How did c1ccc(Nc2nc(N3CCCCC3)nc(N3CCCCC3)n2)cc1 do in these assays?
SKKanGAS inh: 84*; CSC inhib: -8; Beta apoptosis: 13; Calb FLC: 2; Mdm2 MdmX PPI: 23; MPTP inh: 18

How did COc1ccc(NC(=S)NC(NC(=O)CCl)C(Cl)(Cl)Cl)c([N+](=O)[O-])c1 (configuration not stated) do in these assays?
SKKanGAS inh: -9; CSC inhib: 1; Beta apoptosis: 3; Calb FLC: -6; Mdm2 MdmX PPI: 28; MPTP inh: 9

What do the screens show for `COc1ccc2oc(C(=O)OCC(=O)NC3(C#N)CCCC3)c(C)c2c1`?
SKKanGAS inh: 53*; Beta apoptosis: 4; Calb FLC: -4; Mdm2 MdmX PPI: 21; MPTP inh: 0

How did Cc1noc(C)c1S(=O)(=O)N1CCC(Cc2ccccc2)CC1 do in these assays?
SKKanGAS inh: 7; CSC inhib: -11; Beta apoptosis: -1; Calb FLC: 2; Mdm2 MdmX PPI: -31; MPTP inh: 1

How did CCOC(=O)c1cc(CC)sc1NC(=O)c1ccc(N2C(=O)CCC2=O)cc1 do in these assays?
SKKanGAS inh: 55*; CSC inhib: 12; Beta apoptosis: 0; Calb FLC: -4; Mdm2 MdmX PPI: 30; MPTP inh: 0

Results for CCOc1cc(/C=N/NC(=O)c2cccnc2)ccc1OCC(N)=O ?
CSC inhib: -15; Beta apoptosis: 1; Calb FLC: 107*; Mdm2 MdmX PPI: -1; MPTP inh: -1

What do the screens show for `Cc1ccccc1NC(=O)CNC(=O)c1ccc(C(F)(F)F)cc1`?
SKKanGAS inh: 5; CSC inhib: 0; Beta apoptosis: 1; Calb FLC: -7; Mdm2 MdmX PPI: 7; MPTP inh: 0

What do the screens show for `COc1cccc(CNCc2ccccc2Br)c1OC`?
SKKanGAS inh: 7; CSC inhib: -13; Beta apoptosis: -14; Calb FLC: 3; Mdm2 MdmX PPI: -2; MPTP inh: 0

What do the screens show for `Cc1ccc2c(c1)N(CC(=O)NC1CCCCC1)C(=O)c1cccnc1O2`?
SKKanGAS inh: -7; Calb FLC: -1; Mdm2 MdmX PPI: 6; MPTP inh: -1

How did COc1ccc(-c2nc(NC(C)=O)sc2-c2ccc(OC)cc2)cc1 do in these assays?
SKKanGAS inh: 67*; CSC inhib: -3; Beta apoptosis: -10; Calb FLC: -4; Mdm2 MdmX PPI: 19; MPTP inh: 18

How did O=C(Nc1nc(-c2ccccn2)cs1)C1CC1 do in these assays?
SKKanGAS inh: 51*; CSC inhib: -3; Beta apoptosis: 13; Calb FLC: 5; Mdm2 MdmX PPI: -31; MPTP inh: 0

What do the screens show for `CCC1CCCCN1S(=O)(=O)c1ccc(C(=O)Nc2nnc(C3=COCCO3)o2)cc1` (configuration not stated)?
SKKanGAS inh: 79*; CSC inhib: 21; Beta apoptosis: -2; Calb FLC: -5; Mdm2 MdmX PPI: 25; MPTP inh: -1

How did COc1ccccc1/C=C1/SC(=S)N(CCC(=O)Nc2cccnc2)C1=O do in these assays?
SKKanGAS inh: 23; CSC inhib: 15; Beta apoptosis: -5; Calb FLC: 3; Mdm2 MdmX PPI: 29; MPTP inh: -2

How did Cc1cc(C)c2c(-n3cccc3)c(C(=O)NNS(=O)(=O)c3ccc(Br)cc3)sc2n1 do in these assays?
SKKanGAS inh: 59*; CSC inhib: 7; Beta apoptosis: -2; Calb FLC: 32; Mdm2 MdmX PPI: 8; MPTP inh: 16
